About 83,000 compounds went through this panel and 20% of them were active in at least one assay; those are over-represented in the sample as a whole.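 Note: values are percent growth. 100 is the growth of untreated cells, values between 100 and 0 indicate rising inhibition; between -100 and 0 indicates cell death.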 A number with no mark means an inactive call. Activity calls are given as the source filed them. The calls were made as follows: active = growth percent below 10; inactive = the rest.
Tests used:
Assay in all cases: NCI-60 one-dose screen, 48 h (100 = growth as untreated, 0 = no growth, -100 = all killed)
Conditions in all cases: 10 µM unless noted
[1] = system: SK-MEL-2 melanoma
[2] = system: EKVX NSCLC
[3] = system: SN12C renal
[4] = system: UO-31 renal
[5] = system: TK-10 renal
[6] = system: ACHN renal
[7] = system: CAKI-1 renal
[8] = system: CCRF-CEM leukemia
[9] = system: MOLT-4 leukemia
[10] = system: A498 renal

## N#C/C(=C\c1ccc(Br)cc1)n1nnc2ccccc21
[1]
  growth: -1.82% (active)
[2]
  growth: 20%
[3]
  growth: 8.47% (active)
[4]
  growth: -13.6% (active)
[5]
  growth: 1.55% (active)
[6]
  growth: -16.7% (active)
[7]
  growth: 1.73% (active)
[8]
  growth: 8.29% (active)
[9]
  growth: 9.75% (active)

## COc1ccc(C2=NC(=O)NC2c2ccc(OC)cc2)cc1 (stereo not given)
[1]
  growth: 59.9%
[2]
  growth: 75.9%
[3]
  growth: 71%
[4]
  growth: 61%
[5]
  growth: 87.6%
[6]
  growth: 83.2%
[7]
  growth: 50.6%
[9]
  growth: 65.8%

## CO/C(=C1/NC(=O)C(Cc2ccc(O)c(Br)c2)N(C)C(=O)C(C)NC(=O)CCC/C=C(\C)CCC(C)OC1=O)c1ccccc1 (stereo not given)
[1]
  growth: -100% (active)
[2]
  growth: -25.3% (active)
[3]
  growth: 6.56% (active)
[4]
  growth: -84.9% (active)
[5]
  growth: -83.2% (active)
[6]
  growth: -34.7% (active)
[10]
  growth: -63.7% (active)
[8]
  growth: 0.832% (active)
[9]
  growth: -12.2% (active)

## COC(=O)[C@]12CC[C@@H](C)[C@H](C)[C@@H]1C1=CC[C@@H]3[C@@]4(C)C(C=O)=C[C@@](C)(CO)C4=CC[C@@]3(C)[C@]1(C)CC2
[1]
  growth: 52.4%
[2]
  growth: 34.4%
[3]
  growth: 37.6%
[4]
  growth: 27.8%
[5]
  growth: 54.4%
[6]
  growth: 17.1%
[7]
  growth: 42.8%
[8]
  growth: 18.7%
[9]
  growth: 8.61% (active)

## Clc1ccc(-c2nc(NCCc3ccccc3)nc3c(NCCc4ccccc4)cnn23)cc1
[1]
  growth: 79.6%
[2]
  growth: 79.5%
[3]
  growth: 80.7%
[4]
  growth: 86.7%
[5]
  growth: 60.1%
[6]
  growth: 98.7%
[10]
  growth: 71.4%
[8]
  growth: 82.6%
[9]
  growth: 89.1%

## CCOC(=O)C1=C(C)NC(SCc2nnc(-c3ccc(Cl)cc3)o2)=NC1c1ccc(Cl)cc1Cl (stereo not given)
[1]
  growth: 60.3%
[2]
  growth: 77.2%
[3]
  growth: 65.4%
[4]
  growth: 37.2%
[5]
  growth: 79.4%
[6]
  growth: 57.7%
[10]
  growth: 77.7%
[8]
  growth: 27.4%
[9]
  growth: 11.3%

## COc1ccc(N=c2nc3sc4cc(Cl)ccc4n3c(N)c2C#N)cc1
[1]
  growth: 58.6%
[2]
  growth: 70.8%
[3]
  growth: 98.4%
[4]
  growth: 64.1%
[5]
  growth: 118%
[6]
  growth: 98.2%
[7]
  growth: 69.2%
[8]
  growth: 89.2%
[9]
  growth: 37.7%

## O=C(/C=C/C12c3ccccc3C(c3ccccc31)C1C(=O)N(c3ccc(Cl)cc3)C(=O)C12)c1ccccn1 (stereo not given)
[1]
  growth: -19.2% (active)
[2]
  growth: -34.8% (active)
[3]
  growth: -44.8% (active)
[4]
  growth: -98.5% (active)
[5]
  growth: -33.4% (active)
[6]
  growth: -35.4% (active)
[7]
  growth: -9.86% (active)
[8]
  growth: 13.1%
[9]
  growth: 20%

## O=C(CC12CC3CC(CC(C3)C1)C2)NCCOCCOCCOCCNC(=O)c1cc2c(o1)C(=O)c1ccccc1C2=O
[1]
  growth: -27.6% (active)
[2]
  growth: -27.1% (active)
[3]
  growth: -90.7% (active)
[4]
  growth: -68.5% (active)
[5]
  growth: -3.88% (active)
[6]
  growth: -22.4% (active)
[7]
  growth: -27% (active)
[8]
  growth: 13%
[9]
  growth: 7.19% (active)

## N=C(N)c1ccc(-c2ccc(-c3ccc(Cl)cc3Cl)o2)nc1
[1]
  growth: 103%
[2]
  growth: 95.4%
[3]
  growth: -42.8% (active)
[4]
  growth: -16.1% (active)
[5]
  growth: 61%
[6]
  growth: 12.3%
[7]
  growth: 53.8%
[8]
  growth: -12.9% (active)
[9]
  growth: 1.62% (active)

## C/C(=N\NC(N)=S)c1nc2ccc(Cl)cc2[nH]1
[1]
  growth: 32.1%
[2]
  growth: 63.3%
[3]
  growth: 48.5%
[4]
  growth: 41.9%
[5]
  growth: 33.9%
[6]
  growth: 19.6%
[7]
  growth: 26.9%
[8]
  growth: 32.8%
[9]
  growth: 30.4%

## Nc1nc(Nc2ccc(Cl)cc2)nn1S(=O)(=O)c1ccc(-c2ccc(F)cc2)cc1
[1]
  growth: 107%
[2]
  growth: 81.5%
[3]
  growth: 83.2%
[4]
  growth: 57.2%
[5]
  growth: 97.3%
[6]
  growth: 81.8%
[7]
  growth: 59.8%
[9]
  growth: 74.5%

## COc1ccc(-c2nnc(SCC(=O)NC3=NN=C(c4ccccc4)CS3)o2)cc1
[1]
  growth: 103%
[2]
  growth: 101%
[3]
  growth: 99.8%
[4]
  growth: 88.1%
[5]
  growth: 106%
[6]
  growth: 99.6%
[10]
  growth: 86.4%
[8]
  growth: 90.8%
[9]
  growth: 83.9%

## CCn1c(Sc2nnc(NC(=O)CCN3CCCC3)s2)nc2c1c(=O)n(C)c(=O)n2C
[1]
  growth: 108%
[2]
  growth: 99.3%
[3]
  growth: 96.8%
[4]
  growth: 88.7%
[5]
  growth: 104%
[6]
  growth: 100%
[7]
  growth: 94.6%
[8]
  growth: 103%
[9]
  growth: 108%

## COc1cc2c(cc1OC)-c1ccc3cc4c(cc3c1N(CCCN1CCCCC1)C2)OCO4
[1]
  growth: 68.8%
[2]
  growth: 69.4%
[3]
  growth: 30.5%
[4]
  growth: 37.6%
[5]
  growth: 73.2%
[10]
  growth: 65%
[8]
  growth: 19.6%
[9]
  growth: 6.01% (active)

## NC(=Nc1ccc(N)cc1)C(N)=Nc1ccc(N)cc1
[1]
  growth: -7.4% (active)
[2]
  growth: 107%
[3]
  growth: 104%
[4]
  growth: 92.9%
[5]
  growth: 87.3%
[6]
  growth: 93.4%
[9]
  growth: 124%

## COc1cc2c(cc1OC)-c1ccc3cc4c(cc3c1N(CCCn1ccnc1)C2)OCO4
[1]
  growth: 37.7%
[2]
  growth: 98.2%
[3]
  growth: 18.1%
[4]
  growth: 80.8%
[5]
  growth: 91.3%
[10]
  growth: 85.2%
[8]
  growth: 1.56% (active)
[9]
  growth: 2.11% (active)

## CCOC(=O)c1ccc(NC(=O)CCCN(CC)CC)cc1
[1]
  growth: 73%
[2]
  growth: 105%
[3]
  growth: 106%
[4]
  growth: 88.7%
[5]
  growth: 88.2%
[10]
  growth: 118%
[8]
  growth: 106%

## COc1ccc(C2CC(c3cnccn3)=NN2)cc1OC (stereo not given)
[1]
  growth: 79%
[2]
  growth: 108%
[3]
  growth: 104%
[4]
  growth: 88.7%
[5]
  growth: 82.7%
[10]
  growth: 112%
[8]
  growth: 75.2%
[9]
  growth: 72%

## CCOC(=O)c1c(C)nc2c(c1N)/C(=C/c1cc(OC)c(OC)c(OC)c1)C(=O)N2c1ccc(OC)cc1
[1]
  growth: 67.1%
[2]
  growth: 93.2%
[3]
  growth: 36.2%
[4]
  growth: 55.7%
[5]
  growth: 77.4%
[10]
  growth: 82.2%
[8]
  growth: 8.45% (active)
[9]
  growth: 17.6%

## O=C(Nc1ccccc1Cl)OCCN1CCOCC1
[1]
  growth: 96.7%
[2]
  growth: 104%
[3]
  growth: 98%
[4]
  growth: 92.4%
[5]
  growth: 92.8%
[10]
  growth: 129%
[8]
  growth: 86%
[9]
  growth: 92.3%

## Cc1cc(-c2ccccc2)cc(SC#N)[n+]1[O-]
[1]
  growth: 49.1%
[2]
  growth: 26.2%
[3]
  growth: 51.7%
[4]
  growth: 40.4%
[5]
  growth: 55.9%
[10]
  growth: 67.7%
[8]
  growth: 6.22% (active)
[9]
  growth: 10.1%

## CC(c1ccc(-n2cccn2)cc1)c1cnc(N2CCc3ccc(C(N)=O)cc3C2)s1 (stereo not given)
[1]
  growth: 51.7%
[2]
  growth: 54.3%
[3]
  growth: 86.9%
[4]
  growth: 51.8%
[5]
  growth: 68.6%
[10]
  growth: 81%
[8]
  growth: 33.4%
[9]
  growth: 8.64% (active)

## CCOC(=O)c1c(C)[nH]c(C(=O)CCC(=O)OC)c1C
[1]
  growth: 83.1%
[2]
  growth: 95.2%
[3]
  growth: 110%
[4]
  growth: 92.7%
[5]
  growth: 84.3%
[10]
  growth: 119%
[8]
  growth: 92.8%
[9]
  growth: 93%

## NS(=O)(=O)c1cn(-c2ncnc3nc[nH]c23)ccc1=O
[1]
  growth: 95.4%
[2]
  growth: 97.8%
[3]
  growth: 92.4%
[4]
  growth: 78.2%
[5]
  growth: 94.5%
[6]
  growth: 99.2%
[10]
  growth: 89.1%
[9]
  growth: 99.5%

## CCOC(=O)c1c(C)nc2c(c1N)/C(=C/c1ccc(OC)cc1)C(=O)N2Cc1ccc(F)cc1
[1]
  growth: -27.5% (active)
[2]
  growth: 9.23% (active)
[3]
  growth: -40% (active)
[4]
  growth: -38.4% (active)
[5]
  growth: -70.8% (active)
[10]
  growth: -44.2% (active)
[8]
  growth: -5.4% (active)

## CCN(CC)CCOC(=O)N1c2ccccc2Sc2ccccc21
[1]
  growth: 97.9%
[2]
  growth: 106%
[3]
  growth: 101%
[4]
  growth: 87.9%
[5]
  growth: 88.2%
[10]
  growth: 97.1%
[8]
  growth: 69.1%
[9]
  growth: 96.1%

## COc1cc2c(cc1OC)-c1ccc3cc4c(cc3c1N(CCCN(C)C)C2)OCO4
[1]
  growth: 45.4%
[2]
  growth: 60%
[3]
  growth: 27.4%
[4]
  growth: 38.7%
[5]
  growth: 46.6%
[10]
  growth: 8.3% (active)
[8]
  growth: 20.5%

## O=[N+]([O-])c1ccc(-c2cc3c(Nc4ccc(Cl)c(C(F)(F)F)c4)ncnc3s2)cc1
[1]
  growth: -4.98% (active)
[2]
  growth: 7.59% (active)
[3]
  growth: 2.43% (active)
[4]
  growth: -3.64% (active)
[5]
  growth: 9.44% (active)
[6]
  growth: 4.57% (active)
[10]
  growth: -13% (active)
[8]
  growth: 17.5%
[9]
  growth: 9.22% (active)

## Cc1nc(Nc2ccc(NC(=S)Nc3ccccc3)cc2)nc2nc(Nc3cccc(Cl)c3)[nH]c(=O)c12
[1]
  growth: 88.8%
[2]
  growth: 119%
[3]
  growth: 97.4%
[4]
  growth: 96.4%
[5]
  growth: 142%
[6]
  growth: 96.7%
[10]
  growth: 91.3%
[8]
  growth: 81.2%
[9]
  growth: 64.9%

From PubChem BioAssay (NCI)
